# Measured values as given in PubChem BioAssay.
# Activity calls are given as the source filed them.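 The calls were made as follows: active = visually confirmed hit in the image check and inhibition above 20%; inconclusive = visually confirmed hit but inhibition not above 20%; inactive = no visual hit in the image check.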
# Assay: inhibitors of E-selectin induction by TNFa, primary screen, imaging, HUVEC, immunofluorescence, MLSMR starter and 10KST1 sets (AID 487);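 as to inhibition: signal is fraction of cell area covered by stained E-selectin grains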;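 as to nuclei count: 100% = median nuclei count of all wells on the same plate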
# Details: HUVEC TNFalpha-induced E-selectin immunofluorescence imaging, at 2 µM; inhibition: stronger effect = higher value; nuclei count: measured here: cell number, toxicity
SMILES,nuclei count [%],inhibition
COC(=O)C1C2C=CC3(CN(CC4CCCO4)C(=O)C13)O2 (stereo not given),98.5,9.9% (inactive)
N#Cc1c(-c2ccc3c(c2)OCO3)csc1N,106,-102% (inactive)
CCN(CC(=O)Nc1ccc2c(c1)CCC2)Cc1nc2ccccc2c(=O)[nH]1,102,-1.6% (inactive)
O=C(Nc1ccncc1)c1cc2ccccc2o1,140,-106% (inactive)
COc1cc(C(=O)NCC(=O)OCC(=O)c2ccc[nH]2)cc(OC)c1OC,107,-64.2% (inactive)
Cc1cc(C(=O)COC(=O)CCc2nc3ccccc3s2)c(C)n1C,96,-16% (inactive)
O=C1c2ccccc2C(=O)N1c1cccc(-c2nc3ccccc3o2)c1,130,-175% (inactive)
Cc1ccc2[nH]c3c(c2c1)CN(C(=O)CN1CCN(c2cccc(C)c2C)CC1)CC3,111,-86.9% (inactive)
CN(CCNC(=O)c1ccc(N2CCCC2=O)cc1)CCc1ccccc1,111,-79.5% (inactive)
Cc1cccc(-n2ncc3c(NCc4cccs4)ncnc32)c1,108,-119% (inactive)
COc1ccccc1C1N(c2ccc(F)cc2)C(=O)C2CCCN21 (stereo not given),91.4,27.9% (inactive)
COCC(=O)n1nc(NCc2ccc(OC)cc2)nc1NCc1ccc(OC)cc1,96.2,-25.2% (inactive)
O=C(CSc1nc2ccccc2o1)N1CCN(C(=O)c2ccco2)CC1,99.6,-19.5% (inactive)
Cc1nn(Cc2ccccc2)c(C)c1NC(=O)c1cc(-c2ccco2)on1,101,-15.3% (inactive)
O=C(COc1ccc(F)cc1)Nc1ccc(-n2cnnn2)cc1,62.3,52.5% (inactive)
Cc1cc(NC(=O)CSc2nc3c(c(-c4cccnc4)c2C#N)CCC3)no1,88.6,15.2% (inactive)
O=C1C2CCCN2C(c2ccccc2)N1c1ccc(Cl)cc1 (stereo not given),114,-25.3% (inactive)
COC(=O)c1ccccc1NC(=O)CN1CCC(n2nnc3cc(F)ccc32)CC1,91.3,35% (inactive)
Cc1nn(-c2ccccc2)c2[nH]c(C(F)(F)F)cc(=O)c12,97.8,-10.5% (inactive)
Cc1ccc(S(=O)(=O)N2CCN(C(=O)N3CCOCC3)C2C)cc1 (stereo not given),108,-48.1% (inactive)

SMILES,nuclei count [%],inhibition
O=C(CCC(=O)OCC(=O)c1ccccc1)NC1CCCCC1,112,30.3% (inactive)
COc1cccc(Nc2nnc(SCC(=O)N3CC(C)OC(C)C3)s2)c1 (stereo not given),117,-19.6% (inactive)
O=C(NCc1ccco1)c1cccc(S(=O)(=O)N2CCCCC2)c1,120,-87.1% (inactive)
CSc1ccc(-c2cc(=O)c3ccccc3o2)cc1,139,-108% (inactive)
CCN(CC)C(c1ccc(C)cc1)c1nnnn1C1CCCCC1 (stereo not given),88.2,60% (inactive)
Cc1nonc1NC(=O)c1ccccc1Br,60,52.4% (inactive)
Cc1cc(NC(=O)Cc2c(F)cccc2Cl)no1,94.3,34.2% (inactive)
Cc1cc(C)nc(SCc2nnc(SCC(=O)Nc3ncc(C)s3)n2Cc2ccco2)n1,103,-23.5% (inactive)
CSc1ccccc1NC(=O)CN(c1ccccc1)S(=O)(=O)N(C)C,140,4.1% (inactive)
Cc1cc(NC(=O)C(C)(C)C)no1,124,-50.6% (inactive)
O=C(c1nn2cccnc2c1Cl)N1CCN(c2ccccc2)CC1,94.5,-45.6% (inactive)
Cc1ccc(NC(=O)COC(=O)c2ccn(C)n2)cc1,109,-28.3% (inactive)
COCCCN1C(=O)C(O)=C(C(C)=O)C1c1ccccn1 (stereo not given),116,-38.3% (inactive)
CN(C)c1nc(Oc2ccc(N)cc2)nc(N(C)C)n1,92,27% (inactive)
CC(=O)NCCc1ccc(S(=O)(=O)NCc2ccc3c(c2)OCO3)cc1,82.1,35.7% (inactive)
N#Cc1c(N)oc(-c2cccs2)c1-c1cccs1,120,-29.4% (inactive)
O=c1c2cnn(-c3ccccc3)c2ncn1/N=C/c1ccncc1,108,-71.4% (inactive)
Cc1c(Cl)cccc1NC(=O)CCN1CCCCCC1,143,-108% (inactive)
CCNc1ccc(S(=O)(=O)C(F)(F)F)cc1NC(=O)C12CCC(CC1)C2,101,-30.6% (inactive)
O=C(CSc1n[nH]c(=O)[nH]c1=O)c1ccccc1,99.8,-33.2% (inactive)
